PubChem BioAssay (NCATS)
Inconclusive results are not listed. Calls of active or inactive are those of the source. Calls come from the whole dose curve; as a rule, active = well fitted inhibition curve with a large enough effect; inconclusive = small, poorly fitted or top-dose-only effect; inactive = flat fitted curve, though single readings scatter.

Experiments:
[1] = qHTS profiling for inhibitors of Plasmodium falciparum proliferation (AID 504749);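 note: 0% = DMSO vehicle and full inhibition = artemisinin control; nearly all actives have a fitted effect of over 60% in size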; conditions: P. falciparum in erythrocytes, SYBR Green DNA, 72 h; at 28.7 µM (top of the series); parasite line A
Method in brief: (§1)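 P. falciparum-infected erythrocytes (0.3% parasitemia, 2.5% hematocrit final) were exposed to compounds for 72 h at 37 C in 5% CO2, then lysed with SYBR Green buffer overnight at room temperature; parasite DNA fluorescence was normalized to artemisinin and DMSO controls.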

[2] = system: 3D7; experiment: as above; conditions: P. falciparum in erythrocytes, SYBR Green DNA, 72 h; series mostly up to 28.7 µM
Method in brief: as §1

[3] = system: 7G8; experiment: as above; conditions: P. falciparum in erythrocytes, SYBR Green DNA, 72 h; series mostly up to 28.7 µM
Method in brief: as §1

[4] = system: ATS95; experiment: as above; conditions: P. falciparum in erythrocytes, SYBR Green DNA, 72 h; series mostly up to 28.7 µM
Method in brief: as §1

[5] = system: CP185; experiment: as above; conditions: P. falciparum in erythrocytes, SYBR Green DNA, 72 h; series mostly up to 28.7 µM
Method in brief: as §1

[6] = system: CP237; experiment: as above; conditions: P. falciparum in erythrocytes, SYBR Green DNA, 72 h; series mostly up to 28.7 µM
Method in brief: as §1

[7] = system: CP238; experiment: as above; conditions: P. falciparum in erythrocytes, SYBR Green DNA, 72 h; series mostly up to 28.7 µM
Method in brief: as §1

[8] = system: CP262; experiment: as above; conditions: P. falciparum in erythrocytes, SYBR Green DNA, 72 h; series mostly up to 28.7 µM
Method in brief: as §1

[9] = system: CP265; experiment: as above; conditions: P. falciparum in erythrocytes, SYBR Green DNA, 72 h; series mostly up to 28.7 µM
Method in brief: as §1

[10] = system: CP269; experiment: as above; conditions: P. falciparum in erythrocytes, SYBR Green DNA, 72 h; series mostly up to 28.7 µM
Method in brief: as §1

[11] = system: CP305; experiment: as above; conditions: P. falciparum in erythrocytes, SYBR Green DNA, 72 h; series mostly up to 28.7 µM
Method in brief: as §1

[12] = system: CP335; experiment: as above; conditions: P. falciparum in erythrocytes, SYBR Green DNA, 72 h; series mostly up to 28.7 µM
Method in brief: as §1

[13] = system: DIV30; experiment: as above; conditions: P. falciparum in erythrocytes, SYBR Green DNA, 72 h; series mostly up to 28.7 µM
Method in brief: as §1

[14] = system: Dd2; experiment: as above; conditions: P. falciparum in erythrocytes, SYBR Green DNA, 72 h; series mostly up to 28.7 µM
Method in brief: as §1

[15] = system: ECU; experiment: as above; conditions: P. falciparum in erythrocytes, SYBR Green DNA, 72 h; series mostly up to 28.7 µM
Method in brief: as §1

[16] = system: GB4; experiment: as above; conditions: P. falciparum in erythrocytes, SYBR Green DNA, 72 h; series mostly up to 28.7 µM
Method in brief: as §1

[17] = system: HB3; experiment: as above; conditions: P. falciparum in erythrocytes, SYBR Green DNA, 72 h; series mostly up to 28.7 µM
Method in brief: as §1

[18] = system: PAD; experiment: as above; conditions: P. falciparum in erythrocytes, SYBR Green DNA, 72 h; series mostly up to 28.7 µM
Method in brief: as §1

[19] = system: PC26; experiment: as above; conditions: P. falciparum in erythrocytes, SYBR Green DNA, 72 h; series mostly up to 28.7 µM
Method in brief: as §1

[20] = system: TAB109; experiment: as above; conditions: P. falciparum in erythrocytes, SYBR Green DNA, 72 h; series mostly up to 28.7 µM
Method in brief: as §1

CC(/C=C1\SC(=S)N(CC(=O)O)C1=O)=C\c1ccccc1
inactive: activity, negative = inhibition [1] -3.63% | Potency [2] | Potency [3] | Potency [4] | Potency [5] | Potency [6] | Potency [7] | Potency [8] | Potency [9] | Potency [10] | Potency [11] | Potency [12] | Potency [13] | Potency [14] | Potency [15] | Potency [16] | Potency [17] | Potency [18] | Potency [19] | Potency [20]
